Experimental data: PubChem BioAssay (NCATS)
“And” between values parts separate entries of the source, which are not always exact repeats. Equal entries are not always repeated. Results filed as inconclusive are left out. The source made the active and inactive calls. Calls follow the shape of the dose curve; as a rule, active = well fitted curve in the direction sought with a large enough effect; inconclusive = small, poorly fitted or top-dose-only effect, or another doubt; inactive = no such curve, though single readings can be large; an effect the other way counts as inactive or inconclusive.

Assays:
[1] = Viability qHTS for spleen associated tyrosine kinase inhibitor (SYKi) drug resistant MV4-11 cells (AID 1963824); also: nearly all actives have a fitted effect of over 35% in size
Method in brief: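 CellTiter-Glo luminescence, read 10 min after reagent addition, reports viability after a 72 hr compound exposure. Cells are an MV4-11 line made resistant to SYK inhibition, seeded at 500 per well onto compound-containing plates.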

[2] = Quantitative highthroughput screen to assess conditional lethalithy of NOMO1 cells grown in RPMI1640 with untreated serum (RPMI+s) (AID 1963876); also: nearly all actives have a fitted effect of over 35% in size;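 as to Viability: 100% = DMSO wells and 0% = empty wells without cells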
Method in brief: (§1)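 Each medium arm—HPLM with 10% dialyzed FBS, or RPMI1640 with 5 mM glucose and 10% untreated or dialyzed FBS—was screened against an 11-point, 3-fold compound titration for 48 h at 37 °C, with CellTiter-Glo luminescence as endpoint.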

[3] = Quantitative highthroughput screen to assess conditional lethalithy of NOMO1 cells grown in RPMI1640 with dialyzed fetal bovine serum (RPMI+ds) (AID 1963877); also: nearly all actives have a fitted effect of over 30% in size;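 as to Viability: series mostly up to about 46 µM; 100% = DMSO control wells and 0% = empty wells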
Method in brief: as §1

[4] = Quantitative highthroughput screen to assess conditional lethalithy of NOMO1 cells grown in Human Plasma-Like Medium with dialyzed fetal bovine serum (HPLM+ds) (AID 1963878); also: nearly all actives have a fitted effect of over 35% in size;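 as to Viability: 100% = DMSO wells and 0% = empty wells on each plate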
Method in brief: as §1

[5] = Quantitative highthroughput screen to assess conditional lethalithy of P12 Ichikawa cells grown in Human Plasma-Like Medium with dialyzed fetal bovine serum (HPLM+ds) (AID 1963879); settings: Potency: viability; also: nearly all actives have a fitted effect of over 35% in size; as to Viability: series mostly up to about 46 µM
Method in brief: as §1

[6] = Quantitative highthroughput screen to assess conditional lethalithy of P12 Ichikawa cells grown in RPMI1640 with dialyzed fetal bovine serum (RPMI+ds) (AID 1963880); settings: Potency: P12-Ichikawa viability; also: nearly all actives have a fitted effect of over 35% in size;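 as to Viability: 100% = DMSO wells and 0% = empty wells on each plate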
Method in brief: as §1

[7] = Quantitative highthroughput screen to assess conditional lethalithy of P12 Ichikawa cells grown in RPMI1640 with untreated serum (RPMI+s) (AID 1963881); settings: Potency: viability; also: nearly all actives have a fitted effect of over 35% in size;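 as to Viability: series mostly up to about 46 µM; 100% = DMSO wells and 0% = empty wells without cells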
Method in brief: as §1

[8] = Quantitative highthroughput screen to assess conditional lethalithy of SEM cells grown in Human Plasma-Like Medium with dialyzed fetal bovine serum (HPLM+ds) (AID 1963882); also: nearly all actives have a fitted effect of over 35% in size; as to Viability: series mostly up to about 46 µM
Method in brief: as §1

[9] = Quantitative highthroughput screen to assess conditional lethalithy of SEM cells grown in RPMI1640 with unreated serum (RPMI+s) (AID 1963883); also: nearly all actives have a fitted effect of over 35% in size;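 as to Viability: 100% = DMSO wells and 0% = empty wells without cells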
Method in brief: as §1

[10] = Quantitative highthroughput screen to assess conditional lethalithy of SEM cells grown in RPMI1640 with dialyzed fetal bovine serum (RPMI+ds) (AID 1963884); also: nearly all actives have a fitted effect of over 35% in size;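 as to Viability: series mostly up to about 46 µM; 100% = DMSO control wells and 0% = empty wells without cells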
Method in brief: as §1

[11] = Cellular viability qHTS for adrenocortical cancer (ACC) cell line SW-13 (AID 1963989); settings: SW-13 ACC cells viability, CellTiter-Glo, 48 h; activity (max response): active compounds read low; also: nearly all actives have a fitted effect of over 65% in size;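 as to activity (max response): cells grown in serum-free medium with ITS supplement; % is scaled to controls: 0 for no effect and ±100 for the full control effect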
Method in brief: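 48 h treatment, SW-13 in ITS/DMEM serum-free; doses up to 46 uM; readout CellTiter-Glo luminescence; curve fit four-parameter logistic.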

[12] = Cellular viability qHTS for adrenocortical cancer (ACC) cell line NCI-H295R (AID 1963990); also: nearly all actives have a fitted effect of over 60% in size
Method in brief: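 Compound titrations (up to 46 uM final) are applied to NCI-H295R cultures for 48 h at 37C. Viable cell number is estimated by CellTiter-Glo signal, normalised to DMSO and doxorubicin controls.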
Potency is read from the fitted curve at half-maximal effect.

CCc1ccc(CCOc2ccc(CC3SC(=O)NC3=O)cc2)nc1 (stereo unspecified)
inactive: Potency [1] | Potency [2] | Potency [3] | Potency [4] | Potency [5] | Potency [6] | Potency [7] | Potency [8] | Potency [9] | Potency [10] | activity (max response) [11] 0.771% and -12.6% | Potency [12]

Cc1cccc(CN2CCN(C(c3ccccc3)c3ccc(Cl)cc3)CC2)c1 (stereo unspecified)
active: Potency [1] 11.9 µM and 26.3 µM | Potency [11] 3.26 µM and 28.2 µM
inactive: Potency [2] | Potency [3] | Potency [4] | Potency [5] | Potency [6] | Potency [7] | Potency [8] | Potency [9] | Potency [10]

CN1C(C(=O)Nc2ccccn2)=C(O)c2sc(Cl)cc2S1(=O)=O
inactive: Potency [2] | Potency [3] | Potency [4] | Potency [5] | Potency [6] | Potency [7] | Potency [8] | Potency [9] | Potency [10] | activity (max response) [11] -21.7% | Potency [12]
active: Potency [1] 16.6 µM

CCCCc1ccc(NS(=O)(=O)c2ccc(C)c(C(=O)N3CCN(c4cccc(C)c4C)CC3)c2)cc1
active: Potency [1] 42.8 µM | Potency [12] 44700 nM
inactive: Potency [2] | Potency [3] | Potency [4] | Potency [5] | Potency [6] | Potency [7] | Potency [8] | Potency [9] | Potency [10]

CC(C(=O)O)c1cccc(C(=O)c2ccccc2)c1 (stereo unspecified)
inactive: Potency [1] | Potency [2] | Potency [3] | Potency [4] | Potency [5] | Potency [6] | Potency [7] | Potency [8] | Potency [9]

CC(C)(N)c1ccc(-c2nc3ccccc3nc2-c2ccccc2)cc1
inactive: activity (max response) [11] -5.56%
active: Potency [1] 14.8 µM | Potency [2] 74.3 nM | Potency [3] 83.3 nM | Potency [4] 23.5 nM | Potency [5] 23.5 nM | Potency [6] 74.3 nM | Potency [7] 93.5 nM | Potency [8] 46.9 nM | Potency [9] 14.8 nM | Potency [10] 33.2 nM
